Source: PubChem BioAssay (EPA / NIEHS)
Inconclusive results are not listed. Calls of active or inactive are those of the source. How the source made its calls, unless noted: active means hit-call score of the fitted dose curve at least 0.9, where 1 is the maximum; inactive means score below 0.9.

What was measured:
[1] = target: Nucleoli Translocation, AR (gene 367) (UniProt P10275); experiment: UPITT_HCI_U2OS_AR_TIF2_Nucleoli_Antagonist: University of Pittsburgh U2OS Androgen Receptor-Transcriptional Intermediary Factor 2 (AR-TIF2) Antagonism High Content Imaging Assay for Nucleoli Translocation (AID 2283997; active means hit-call score of the fitted dose curve at least 0.9, where 1 is the maximum)
Summary of the method: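 U2OS cells expressing RFP-tagged human AR and GFP-tagged TIF2 were imaged by high-content fluorescence microscopy for red AR signal in the nucleolar region. Compounds were screened at 20 uM final (0.2% DMSO), with activity fitted relative to DHT as baseline.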

[2] = target: Nucleoli Translocation, AR (gene 367) (UniProt P10275); experiment: UPITT_HCI_U2OS_AR_TIF2_Nucleoli_Agonist: University of Pittsburgh U2OS Androgen Receptor-Transcriptional Intermediary Factor 2 (AR-TIF2) Agonism High Content Imaging Assay for Nucleoli Translocation (AID 2283998; active means hit-call score of the fitted dose curve at least 0.9, where 1 is the maximum)
Summary of the method: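 Nucleolar translocation of AR-RFP, with TIF2-GFP coexpressed in human osteosarcoma U2OS, imaged by high-content fluorescence. Compounds tested singly at 20 uM final, confirmed in triplicate, then titrated 0.195–50 uM final; gain-of-signal relative to DMSO.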

[3] = target: Ratio of Nucleoli Translocation and Cytoplasm, AR (gene 367) (UniProt P10275); experiment: UPITT_HCI_U2OS_AR_TIF2_Nucleoli_Cytoplasm_Ratio_Antagonist: University of Pittsburgh U2OS Androgen Receptor-Transcriptional Intermediary Factor 2 (AR-TIF2) Antagonism High Content Imaging Assay for Ratio of Nucleoli Translocation and Cytoplasm (AID 2283999; active means hit-call score of the fitted dose curve at least 0.9, where 1 is the maximum;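 further: antagonists lower the DHT-driven ratio of nucleolar to cytoplasmic red signal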)
Summary of the method: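 High-content imaging quantifies the red nucleolar:cytoplasmic fluorescence ratio in U2OS cells with AR-RFP and TIF2-GFP. Final concentrations are 20 uM (screen) or 0.195–50 uM (dose response), analysed against DHT as baseline.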

[4] = target: Ratio of Nucleoli Translocation and Cytoplasm, AR (gene 367) (UniProt P10275); experiment: UPITT_HCI_U2OS_AR_TIF2_Nucleoli_Cytoplasm_Ratio_Agonist: University of Pittsburgh U2OS Androgen Receptor-Transcriptional Intermediary Factor 2 (AR-TIF2) Agonism High Content Imaging Assay for Ratio of Nucleoli Translocation and Cytoplasm (AID 2284000; active means hit-call score of the fitted dose curve at least 0.9, where 1 is the maximum;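 further: hits raise the red nucleolar to cytoplasm ratio above vehicle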)
Summary of the method: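 U2OS cells expressing RFP-tagged human AR and GFP-tagged TIF2 were imaged by high-content fluorescence microscopy. The endpoint is the ratio of nucleolar to cytoplasmic red fluorescence, fitted for gain of signal relative to DMSO. Concentration-response spanned 0.195 to 50 uM final (0.5% DMSO).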

[5] = CCTE_Harrill_HTTr_Viability_MCF7: CCTE's 6-hour Cell Viability Assessment for the High-Throughput Transcriptomics (HTTr) Platform, in MCF-7 cells cultured in DMEM + 10% fetal bovine serum, Harrill Lab (AID 2284010)
Summary of the method: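 Viability measured through PI dye exclusion by high-content imaging at 6 h post-dosing.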

[6] = CCTE_Harrill_HTTr_Apoptosis_MCF7: CCTE's 6-hour Apoptosis Assessment for the High-Throughput Transcriptomics (HTTr) Platform, in MCF-7 cells cultured in DMEM + 10% fetal bovine serum, Harrill Lab (AID 2284011)
Summary of the method: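 High-content imaging of CellEvent Caspase 3/7 Green signal follows a six-hour exposure, with eight concentrations per chemical. MCF-7 cells grown in DMEM plus 10% fetal bovine serum; activity fitted in both directions against DMSO.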

[7] = system: DIO1 (gene 1733); experiment: CCTE_GLTED_hDIO1: CCTE's human Deiodinase 1 (DIO1) Inhibition Assay, Great Lakes Toxicology and Ecology Division (GLTED) Lab (AID 2283987; active means hit-call score of the fitted dose curve at least 0.9, where 1 is the maximum;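 further: isolated human DIO1 enzyme in a cell-free setup rather than cells; enzyme activity read as free iodide liberated from substrate via Sandell-Kolthoff colorimetry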)
Summary of the method: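 Inhibition read as reduced iodide release: after 3 h of human DIO1 with chemical, free iodide is quantified colorimetrically (Sandell-Kolthoff cerium/arsenic reaction). Triplicate plates, DMSO baseline.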

[8] = CCTE_Shafer_MEA_acute_spike_number: CCTE's Neural Acute Assay for Total Number of Spikes, Shafer Lab (AID 2284008);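 on AC50: curve fitted for decrease in spike count so AC50 reflects inhibitors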
Summary of the method: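 Total spike count from 40 min recordings before and during compound exposure (0.03-40 uM), given as per-well percent change. Cortical cultures from rat, DIV 13 or 15, 37 C; adaptive detection threshold 8x rms noise.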

[9] = CCTE_Shafer_MEA_acute_firing_rate_mean: CCTE's Neural Acute Assay for Mean Firing Rate, Shafer Lab (AID 2284009);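 further: analyzed for loss of signal so actives lower firing rate relative to DMSO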
Summary of the method: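 Read-out: well-mean spike rate (spikes/recording length/electrodes), % change from 40 min pre-dose baseline to 40 min with compound. Rat cortical cultures, DIV 13 or 15, 37 C; 0.03-40 uM; DMSO as negative control.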

[10] = CCTE_Harrill_HTTr_CellCount_MCF7: CCTE's Cell Proliferation Assessment for the High-Throughput Transcriptomics (HTTr) Platform, Harrill Lab (AID 2284012; active means hit-call score of the fitted dose curve at least 0.9, where 1 is the maximum;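 further: count of Hoechst-stained nuclei per well by high-content imaging in MCF-7 cells; cells exposed to compound for six hours; intended direction is loss of nuclei count meaning fewer cells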)
Summary of the method: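 Nuclei counting (Hoechst, high content imaging) in MCF-7 after a 6 h treatment at eight concentrations. Activity fitted bidirectionally, DMSO as negative control.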

[11] = CCTE_Shafer_MEA_acute_burst_number: CCTE's Neural Acute Assay for Single-Electrode Bursts, Shafer Lab (AID 2284013)
Summary of the method: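 Rat cortical cultures, DIV 13/15; 40 min baseline, then 40 min with compound 0.03-40 uM, 37 C. Spikes: 300-5000 Hz band-pass, threshold 8x rms noise. Readout = % change in single-electrode bursts vs baseline, loss-of-signal fit.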

[12] = CCTE_Shafer_MEA_acute_burst_duration_mean: CCTE's Neural Acute Assay for Mean Burst Duration, Shafer Lab (AID 2284014);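 further: hits are decreases in mean burst duration relative to DMSO controls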
Summary of the method: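 Primary rat cortical neurons on 16-electrode MEA wells, treated on DIV 13 or 15 with compound (0.03-40 uM; ≥3 wells each). 40-min baseline and 40-min exposure recordings at 37 C; percent change in mean burst duration per well versus DMSO.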

[13] = CCTE_Shafer_MEA_acute_per_burst_spike_number_mean: CCTE's Neural Acute Assay for Average Number of Spikes Per Burst, Shafer Lab (AID 2284015);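 further: hits are decreases in mean spikes per burst versus baseline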
Summary of the method: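 Rat primary cortical neurons on 48-well MEAs (DIV 13 or 15) were treated with 0.03-40 uM compound at 37 C. Mean spikes per burst over 40 min were recorded before and after exposure and expressed as percent change from baseline, relative to DMSO.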

[14] = CCTE_Simmons_MITO_basal_resp_rate: CCTE's HepG2 Seahorse XF Respirometric Screening Assay at Basal Respiratory State, Simmons Lab (AID 2284001); details: actives raise or lower the signal
Summary of the method: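 HepG2 cells were given test chemicals at 7 concentrations, 125 nM to 100 uM final, and oxygen consumption rate was read every 6 min (3 min mix, 3 min measure) over 72 min. Basal-phase OCR was fitted bidirectionally against DMSO.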

[15] = CCTE_Simmons_MITO_max_resp_rate: CCTE's HepG2 Seahorse XF Respirometric Screening Assay at Maximal Respiratory State [uncoupled], Simmons Lab (AID 2284002); details: actives raise or lower the signal
Summary of the method: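 Maximal (FCCP-uncoupled) respiration rate in HepG2, from Seahorse kinetic OCR over 72 min at 6 min cycles. Compounds at 125 nM–100 uM final, 7 points, three biological replicates; both directions fit relative to DMSO.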

[16] = CCTE_Simmons_MITO_inhib_resp_rate: CCTE's HepG2 Seahorse XF Respirometric Screening Assay at Inhibited Respiratory State [full ETC block], Simmons Lab (AID 2284006); details: actives raise or lower the signal
Summary of the method: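 Inhibited respiration was taken as HepG2 oxygen consumption after rotenone/antimycin A, which followed test-compound and FCCP injections. Chemicals were tested at seven final concentrations from 125 nM to 100 uM. Activity was fitted bidirectionally relative to DMSO.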

Measured: AC50

Nucleoli Translocation, AR (gene 367), sequence (P10275 whole entry, looked up): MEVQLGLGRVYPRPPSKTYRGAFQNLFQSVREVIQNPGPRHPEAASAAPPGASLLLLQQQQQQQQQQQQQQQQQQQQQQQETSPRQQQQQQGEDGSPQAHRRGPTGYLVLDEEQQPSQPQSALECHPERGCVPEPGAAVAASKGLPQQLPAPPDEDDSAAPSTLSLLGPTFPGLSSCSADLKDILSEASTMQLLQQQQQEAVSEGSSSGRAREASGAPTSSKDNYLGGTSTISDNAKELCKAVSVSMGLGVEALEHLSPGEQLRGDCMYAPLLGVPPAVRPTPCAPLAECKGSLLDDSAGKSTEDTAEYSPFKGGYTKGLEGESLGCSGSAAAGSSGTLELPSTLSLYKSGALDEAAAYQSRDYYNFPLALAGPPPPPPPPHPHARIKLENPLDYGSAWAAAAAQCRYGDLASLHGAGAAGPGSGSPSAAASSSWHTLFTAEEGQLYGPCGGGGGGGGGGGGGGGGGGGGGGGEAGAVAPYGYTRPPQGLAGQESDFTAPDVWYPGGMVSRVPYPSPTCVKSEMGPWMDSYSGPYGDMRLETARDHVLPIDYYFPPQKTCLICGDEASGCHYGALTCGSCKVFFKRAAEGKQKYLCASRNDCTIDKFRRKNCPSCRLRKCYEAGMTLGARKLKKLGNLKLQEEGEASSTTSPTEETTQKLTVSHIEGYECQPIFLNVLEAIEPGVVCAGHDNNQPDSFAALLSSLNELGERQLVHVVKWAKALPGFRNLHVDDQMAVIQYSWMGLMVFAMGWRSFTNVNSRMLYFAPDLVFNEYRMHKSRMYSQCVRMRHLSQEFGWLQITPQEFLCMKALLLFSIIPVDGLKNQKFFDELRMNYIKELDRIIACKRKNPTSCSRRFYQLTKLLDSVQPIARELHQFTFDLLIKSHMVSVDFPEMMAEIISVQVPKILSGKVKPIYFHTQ
Ratio of Nucleoli Translocation and Cytoplasm, AR (gene 367), sequence (P10275 whole entry, looked up): as above

c1cc2ccc3cccc4ccc(c1)c2c34
inactive: [1] | [2] | [3] | [4] | [5] | [6]

CCCCCCCCCc1ccc(O)cc1
inactive: [5] | [6] | [10] | [11]
active: [7] 90.3 µM | [8] 9.9 µM | [9] 9.87 µM | [12] 20 µM | [13] 11.1 µM

CC(C)(O)C(=O)Nc1ccc([N+](=O)[O-])c(C(F)(F)F)c1
inactive: [16] | [5] | [6]
active: [14] 40.9 µM | [15] 50 µM

Oc1ccc(C(c2ccc(O)cc2)(C(F)(F)F)C(F)(F)F)cc1
active: [14] 10.8 µM | [15] 21.6 µM | [8] 3.17 µM | [9] 3.16 µM
inactive: [16] | [5] | [6] | [11] | [12] | [13]

O=C(NC(=O)c1c(F)cccc1F)Nc1cc(Cl)c(OC(F)(F)C(F)F)c(Cl)c1
inactive: [1] | [2] | [3] | [4] | [8] | [9] | [5] | [6] | [10] | [11] | [12] | [13]

CCNc1nc(NC(C)C)nc(SC)n1
inactive: [1] | [14] | [15] | [16] | [5] | [6]

Cc1ccccc1CO[C@@H]1C[C@@]2(C(C)C)CC[C@]1(C)O2
inactive: [1] | [2] | [3] | [4] | [5] | [6]

Oc1c(Cl)c(Cl)c(Cl)c(Cl)c1Cl
inactive: [16] | [5] | [6] | [10]
active: [14] 0.451 µM | [15] 16.2 µM

COS(=O)(=O)OC
inactive: [8] | [9] | [5] | [6] | [10] | [11] | [12] | [13]

c1ccc(-c2ccccc2)cc1
inactive: [1] | [2] | [8] | [9] | [5] | [6] | [10] | [11] | [12] | [13]

CCCCCCCCCC[N+](C)(C)CCCCCCCCCC
active: [7] 40.7 µM | [14] 8.58 µM | [15] 26.4 µM | [8] 2.81 µM | [9] 2.88 µM | [13] 9.61 µM
inactive: [16] | [5] | [10] | [11] | [12]

CCCCCCCCOC(=O)c1ccccc1C(=O)OCCCCCCCC
inactive: [1] | [3] | [5] | [6] | [10]

CC(c1ccc(O)cc1)(c1ccc(O)cc1)c1ccc(O)cc1
active: [14] 14.5 µM | [8] 3.97 µM | [9] 3.97 µM
inactive: [15] | [16] | [5] | [6] | [11] | [12]
